Bioassay records deposited in PubChem BioAssay by National Center for Advancing Translational Sciences (NCATS).
DRD3 antagonist = qHTS of D3 Dopamine Receptor Antagonist: qHTS; max response, negative = inhibition, %; AID 652054, 2013; D3R cells, DiscoveRx beta-arrestin luminescence, antagonist mode; hits give low values; 360,000 compounds, 2.5% hits; D(3) dopamine receptor (Homo sapiens), P35462; in the data active = max response below about -50%; inconclusive = no clear call, values can overlap the other calls
Target sequence (P35462 whole entry, looked up): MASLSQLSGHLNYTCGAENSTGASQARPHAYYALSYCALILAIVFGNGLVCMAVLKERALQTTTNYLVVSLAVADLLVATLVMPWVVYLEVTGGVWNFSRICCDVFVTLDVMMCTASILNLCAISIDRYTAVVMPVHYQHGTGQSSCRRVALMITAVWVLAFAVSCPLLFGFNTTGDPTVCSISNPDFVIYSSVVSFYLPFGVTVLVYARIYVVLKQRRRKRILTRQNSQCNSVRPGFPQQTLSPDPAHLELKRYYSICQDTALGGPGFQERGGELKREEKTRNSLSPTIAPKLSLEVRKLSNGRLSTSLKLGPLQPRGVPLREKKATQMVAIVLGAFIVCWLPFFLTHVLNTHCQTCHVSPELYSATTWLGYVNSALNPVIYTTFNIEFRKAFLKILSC
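Cells plated overnight at 1500 cells/well, then exposed to library compounds with dopamine controls for 90 minutes at 37 degrees C. DiscoveRx reagent added for 30–60 minutes at room temperature; luminescence read, quantitative HTS format.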
D1 potentiator = Potentiators of Human D1 Dopamine Receptor: qHTS; potentiation, % at 10 µM; 360,000 compounds, 0.036% hits; HEK293 TREx D1 cells, calcium flux, dopamine EC20 potentiation; in the data active = potentiation above about 30%
DRD3 agonist = qHTS of D3 Dopamine Receptor Agonist: qHTS; D(3) dopamine receptor (Homo sapiens), P35462; D3R DiscoveRx beta-arrestin cells, luminescence, 90 min; max activation, %; 410,000 compounds, 0.58% hits; in the data active = max activation above about 30%
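Agonist mode: compounds and dopamine controls were applied to plated cells for 90 min at 37 degrees C after an overnight attachment at 1500 cells/well. Luminescent read-out followed 30 - 60 minutes at room temperature with DiscoveRx detection reagent.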
D1 agonist = Allosteric Agonists of the Human D1 Dopamine Receptor: qHTS; D(1A) dopamine receptor (Homo sapiens), P21728; HEK293 T-REx D1 cells, calcium flux, agonist mode; activation, % at 2 µM; 360,000 compounds, 1% hits; AID 504660, 2011; in the data active = activation above about 30%
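Tetracycline-induced HEK293 TREx D1 cells, force-coupled to calcium signalling, were dye-loaded with a no-wash calcium kit. Compound was pin-added after a 10 s baseline. Fluorescence was read kinetically at 1 cycle/s for 180 s, with calcium rises flagged as agonism.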
D1 antag = Antagonist of Human D 1 Dopamine Receptor: qHTS | D(1A) dopamine receptor (Homo sapiens), P21728 | HEK293 TREx D1 cells, calcium flux, dopamine EC80; hits give low values | activity change, negative = inhibition, % at 10 µM | 360,000 compounds, 3.2% hits | AID 504652, 2011; in the data active = activity change below about -30%
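Using tetracycline-induced force-coupled D1 Hek293 cells and a calcium dye, signals were followed for 180 s after compound, then for 180 s after EC80 dopamine, to detect inhibitors.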
Hits are given with their value; – = inactive; ? = inconclusive; · = no result shown; ! = not confirmed by another sample. The list is not random: actives were taken first. Their share in the collection is about 6.1%.

SMILES	DRD3 antagonist	D1 potentiator	DRD3 agonist	D1 agonist	D1 antag
CCCCS/C(=C(/C#N)C(N)=O)c1cc2c([nH]1)CCCC2	-74.2	–	–	–	–
CCN1C(=O)/C(=C2\C=Cc3ccccc3N2CC)SC1=S	-91.0	–	–	–	-32.8
Cc1ccc(NC(=O)Cn2c(=O)n(CCCS(=O)(=O)C3CCCCC3)c(=O)c3ccccc32)cc1F	·	–	–	–	–
N=c1c2c3c(sc2ncn1Cc1ccco1)CCCCC3	–	–	–	–	-35
CC(=O)Nc1nc(-c2ccccc2)nc(-c2ccccc2OC(C)=O)n1	–	–	–	–	–
O=C(CCCN1CCC(O)(c2cccc(C(F)(F)F)c2)CC1)c1ccc(F)cc1	-61	–	–	61	–
Nc1c(C(=O)c2ccccc2)sc2c1c(=O)[nH]c(=O)n2-c1ccccc1	-53	–	–	–	–
Cc1cnc(C(=O)OCC(=O)c2ccc(F)cc2)cn1	–	–	–	–	–
Cc1ccc(NC(=O)Cn2c(=O)n(-c3ccc(C)cc3)c(=O)c3ccc(C(=O)NCc4ccccc4Cl)cc32)cc1	·	–	–	–	–
COc1ccc(OC)c(-c2oc3ccccc3c(=O)c2O)c1	–	–	–	–	–
O=C(NCCN1CCOCC1)Nc1ccc(Cl)cc1Cl	–	–	–	–	-45
CC(C)(C)C1CCN2CCCC(c3ccc([N+](=O)[O-])cc3)(C1)C21OCCO1 (centres undefined)	–	·	–	·	·
O=C(COc1ccc(Br)cc1)Nc1ccncc1	–	–	–	–	–
COc1ccc(CCNc2ncnc3c2cnn3-c2ccc(C)c(Cl)c2)cc1	·	–	30.2	–	-62.6
Oc1ccc(Cl)cc1CNCc1ccc(F)cc1	-81.2	–	–	60.5	–
CCOC(=O)C1CCN(Cc2ccccn2)CC1	·	–	·	–	–
Cc1cc2c(cc1C)C(c1ccccc1OC(C)C)CC(=O)N2 (centres undefined)	–	–	–	–	–
OC(COc1cccc2ccccc12)CN1CCN(c2ccccc2Cl)CC1 (centres undefined)	-81	–	–	–	–
CCN(Cc1ccccc1)Cc1c(O)ccc2c(=O)c(-c3ccccc3Cl)coc12	·	–	–	–	–
Cc1ccc2cc3cc(C(=O)NCCCN4CCCCCC4)oc3nc2c1	-74.8	–	–	–	–
CSc1nc(NCC(C)C)c2c3c(sc2n1)CN(C)CC3	-72.1	–	–	–	–
CCc1ccc(NC(=O)NCCN2CCc3ccccc3C2)cc1	-69	–	–	–	–
COc1ccc(NS(=O)(=O)c2ccc(OCC(=O)N3CCOCC3)cc2)cc1	–	–	–	–	–
COc1ccc2cc(CN(C)C(=O)CN3C(=O)NC4(CCCC4)C3=O)ccc2c1	–	·	–	·	·
COc1cc(/C=N/NC(N)=O)ccc1OC(=O)c1ccco1	–	–	–	–	-35
SMILES	DRD3 antagonist	D1 potentiator	DRD3 agonist	D1 agonist	D1 antag
CN(C)c1ccc(CNC(=O)CN(C)S(=O)(=O)c2ccc3c(c2)c(=O)n(C)c(=O)n3C)cc1	–	–	–	–	–
COc1ccc(C(O)c2nc(-c3ccccc3)cs2)cc1 (centres undefined)	–	·	63	·	·
Nn1c(SCC(=O)Nc2ccccc2F)nc2ccccc2c1=O	–	–	40	–	–
CC(C)(C)c1nnc(NS(=O)(=O)c2ccc([N+](=O)[O-])cc2)s1	–	–	–	–	–
COc1cc(C(=O)Nc2ccccc2SCc2cc(=O)n3nc(C)sc3n2)cc(OC)c1OC	–	–	–	–	-50
CCCCn1cnc2cc(NC(=O)c3cc(OC)c(OC)c(OC)c3)ccc21	·	–	–	–	–
COc1cc2c(cc1OC)C(COc1ccccc1OC)N(C(C)=O)CC2 (centres undefined)	–	–	–	–	-49
CCN(CC)C(=O)c1ccc(-c2nnc(Nc3ccc(C(=O)N(C)C)cc3)c3ccccc23)cc1	–	–	–	–	-92
Cc1ccc(/C=C/C(=O)c2ccccc(=O)c2O)c(C)c1	–	–	–	–	–
CCc1nc2c(OCCC3CCCCC3)cccn2c1N(C)C(=O)C1CC1	-66	·	–	·	·
COc1cc2c(cc1OC)C(c1cccs1)N(C(=O)c1cccnc1)CC2 (centres undefined)	–	–	–	–	–
COCC(=O)Nc1cc(Cl)ccc1C	–	–	–	–	–
CCc1ccc(C(=O)NC(=S)NCc2cccnc2)cc1	–	–	–	–	-35
COc1cc(CCC(=O)NCc2ccc3c(c2)CCN3C(=O)c2ccc(F)cc2)cc(OC)c1OC	·	–	–	–	–
O=C(O)C1C2C=CC(C2)C1C(=O)NCc1ccco1 (centres undefined)	–	–	–	–	·
CN(C)CCN(Cc1ccccc1)c1ccccn1	?	–	–	–	-31!
Cc1ccc(Cl)cc1NC(=O)Cn1c(=O)n(CCC(=O)NCc2ccc3c(c2)OCO3)c(=O)c2sccc21	·	–	–	–	–
O=C(COC(=O)/C=C/c1cccc([N+](=O)[O-])c1)Nc1ccc(Cl)cn1	–	–	–	–	-49.3
CCC(C)c1ccccc1OCCCN(C)Cc1ccccc1 (centres undefined)	-60.4	–	–	–	–
Cc1c(-c2ccc(O)cc2)n(Cc2ccc(OCCN3CCCCCC3)cc2)c2ccc(O)cc12	·	·	–	·	·
CC(C)(C)c1ccc(CN2CCN(C(c3ccccc3)c3ccc(Cl)cc3)CC2)cc1 (centres undefined)	·	·	–	·	·
CCOC(=O)C1C(=O)NC(c2ccccc2)=NC1c1ccc(Cl)cc1 (centres undefined)	–	–	–	–	–
Cc1ccnc(NC(=O)c2ccc(C(=O)c3ccccc3)cc2)c1	-54.6	–	–	–	–
CC(=O)Oc1ccc2c(C)c(CC(=O)N3CCN(C(=O)C4COc5ccccc5O4)CC3)c(=O)oc2c1C (centres undefined)	–	–	–	–	–
CCCCOc1ccc(C(=O)Nc2ccc(N3CCN(C)CC3)cc2)cc1	–	–	–	–	-72.9
COc1ccc(-n2nnnc2C(c2cc3ccccc3o2)N2CCN(C/C=C/c3ccccc3)CC2)cc1 (centres undefined)	-98	·	–	·	·
C=CCn1c(COc2ccc(F)cc2)nnc1SCC(=O)NC1CCS(=O)(=O)C1 (centres undefined)	–	–	–	–	–
CCOc1cnn(-c2cc(Oc3ccc(C)cc3)ncn2)c(=O)c1Cl	–	–	–	–	–
O=C(CCC1CCN(Cc2nccs2)CC1)Nc1ccccc1	–	·	–	·	·
CCc1ccc(C(=O)NNC(=O)C2CSC3(C)CCC(=O)N23)cc1 (centres undefined)	–	–	–	–	–
